PubChem BioAssay (NCI)
Compounds without any hit were thinned out: in the full panel of roughly 79,000, 15% have a hit. The source made the active and inactive calls. Cut-off read from the data, not from the text of the source: active = growth inhibition above about 70%; inactive = the rest.

Tests used:
[1] = NCI Yeast Anticancer Drug Screen. Data for the rad52 strain (AID 147);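 note: 0% = growth of vehicle-treated control cultures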; details: S. cerevisiae rad52 mutant growth inhibition, hits give high values
How it was run: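 Read-out: growth inhibition versus vehicle-treated controls. Cells were a DNA repair-deficient yeast strain treated with compounds.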

[2] = NCI Yeast Anticancer Drug Screen. Data for the mgt1 strain (AID 153); details: S. cerevisiae mgt1 mutant growth inhibition, hits give high values
How it was run: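 mgt1 yeast grown with test compound; read-out is growth inhibition versus vehicle-treated cultures.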

[3] = NCI Yeast Anticancer Drug Screen. Data for the rad50 strain (AID 155);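 note: 0% = growth of vehicle-only cultures of the same strain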; details: S. cerevisiae rad50 strain growth inhibition, hits give high values
How it was run: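 Yeast carrying a defined DNA repair defect were exposed to test compounds, and growth was compared with vehicle-treated controls to give percent inhibition.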

[4] = NCI Yeast Anticancer Drug Screen. Data for the mec2-1 strain (AID 157); details: S. cerevisiae mec2-1 strain, hits give high values
How it was run: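 Yeast mec2-1 mutant treated with compound. Readout: growth inhibition vs vehicle controls.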

[5] = NCI Yeast Anticancer Drug Screen. Data for the sgs1 mgt1 strain (AID 161);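 note: 0% = growth of cultures given vehicle only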; details: S. cerevisiae sgs1 mgt1 strain, hits give high values
How it was run: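 Test agents were incubated with a DNA-repair-mutant yeast strain. Growth was then read and compared against vehicle-treated controls.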

[6] = NCI Yeast Anticancer Drug Screen. Data for the CLN2oe strain (AID 163);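 note: 0% = growth of vehicle-only control cultures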; details: S. cerevisiae CLN2oe strain, hits give high values
How it was run: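 Read-out: yeast growth inhibition, expressed relative to vehicle-only controls. The strain bears an engineered cell-cycle alteration.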

[7] = NCI Yeast Anticancer Drug Screen. Data for the cln2 rad14 strain (AID 165);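 note: 0% = growth equal to vehicle treated cultures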; details: S. cerevisiae cln2 rad14 strain, hits give high values
How it was run: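 cln2 rad14 yeast strain; compound exposure; growth inhibition read vs vehicle controls.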

[8] = NCI Yeast Anticancer Drug Screen. Data for the bub3 strain (AID 167); details: S. cerevisiae bub3 mutant strain, hits give high values
How it was run: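 Compounds were applied to a genetically altered yeast strain carrying a cell-cycle control defect. Growth inhibition was scored against vehicle-treated controls.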

[9] = NCI Yeast Anticancer Drug Screen. Data for the wt2 strain (AID 169);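 note: 0% = growth of vehicle-treated yeast cultures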; details: S. cerevisiae wt2 strain growth inhibition, hits give high values
How it was run: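 Read-out: growth inhibition versus vehicle-treated control cultures after compound exposure of the yeast strain.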

[10] = NCI Yeast Anticancer Drug Screen. Data for the mlh1 strain (AID 171);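 note: 0% = growth of vehicle-treated control cultures of the same strain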; details: S. cerevisiae mlh1 strain growth inhibition, hits give high values
How it was run: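 Read-out: growth inhibition versus vehicle controls. Strain: engineered yeast with a defined DNA repair or cell cycle defect, compound-treated.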

[11] = NCI Yeast Anticancer Drug Screen. Data for the sgs1 strain (AID 173);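 note: 0% = growth of vehicle-only control cultures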; details: S. cerevisiae sgs1 mutant, hits give high values
How it was run: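 Read-out: yeast growth inhibition relative to vehicle controls, following compound exposure of a strain with a defined DNA repair/cell cycle alteration.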

[12] = NCI Yeast Anticancer Drug Screen. Data for the mlh1 rad18 strain (AID 175); details: S. cerevisiae mlh1 rad18 strain growth inhibition, hits give high values
How it was run: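 Yeast w/ defined DNA-repair lesions; compound exposure; growth vs vehicle controls → % inhibition.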

[13] = NCI Yeast Anticancer Drug Screen. Data for the wt1 strain (AID 149);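 note: 0% = growth of vehicle-treated wt1 cultures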; details: S. cerevisiae wt1 strain (SPY 50644) growth inhibition, hits give high values
How it was run: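 Yeast wt1 strain exposed to compounds; growth inhibition measured relative to vehicle-treated controls.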

[14] = NCI Yeast Anticancer Drug Screen. Data for the rad50EPP+ strain (AID 151);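 note: 0% = growth of vehicle-treated control cultures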; details: S. cerevisiae rad50 mutant strain, hits give high values
How it was run: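 Growth inhibition read against vehicle controls in rad50EPP+ yeast, a strain altered in DNA damage repair, after compound exposure.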

[15] = NCI Yeast Anticancer Drug Screen. Data for the rad14 strain (AID 159);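 note: 0% = growth of vehicle-treated control cultures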; details: S. cerevisiae rad14 strain growth inhibition, hits give high values
How it was run: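 Yeast cells carrying a defined DNA-repair defect were exposed to compounds, and growth inhibition was calculated relative to vehicle-treated control cultures.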

[16] = NCI Yeast Anticancer Drug Screen. Data for the rad18 strain (AID 177); details: S. cerevisiae rad18 mutant growth inhibition, hits give high values
How it was run: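 Readout: growth inhibition vs vehicle controls. Cells: genetically altered yeast strain, DNA repair defect.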

[17] = at 5.0 µM (retest, dose inferred, filed as 0.5)
[18] = at 50.0 µM (retest, dose inferred, filed as 5.0)

Measured: growth inhibition

CCCCCCCCCCCCOCCOCCOCC(N)=O
active: [1]; at 33.0 µM 97% | [1]; at 100.0 µM 96% | [2]; at 33.0 µM 97% | [2]; at 100.0 µM 96% | [3]; at 33.0 µM 97% | [3]; at 50.0 µM 91.2% | [3]; at 100.0 µM 95% | [4]; at 33.0 µM 97% | [4]; at 50.0 µM 92.5% | [4]; at 100.0 µM 95% | [5]; [18] 98% | [5]; at 50.0 µM 93.3% | [6]; at 33.0 µM 96% | [6]; at 100.0 µM 93% | [7]; [18] 97% | [7]; at 50.0 µM 89.5% | [8]; at 33.0 µM 97% | [8]; [18] 97% | [8]; at 50.0 µM 91.5% | [8]; at 100.0 µM 94% | [9]; at 33.0 µM 97% | [9]; at 100.0 µM 96% | [10]; at 33.0 µM 93% | [10]; at 100.0 µM 96% | [11]; at 33.0 µM 96% | [11]; at 100.0 µM 94% | [12]; at 50.0 µM 91.1%
inactive: [1]; at 1.2 µM 15% | [1]; at 3.7 µM -11% | [1]; at 11.0 µM 1% | [2]; at 1.2 µM 9% | [2]; at 3.7 µM -8% | [2]; at 11.0 µM -10% | [3]; at 1.2 µM 6% | [3]; at 3.7 µM -1% | [3]; [17] 36% | [3]; at 11.0 µM 10% | [3]; [18] 36% | [4]; at 1.2 µM -6% | [4]; at 3.7 µM -6% | [4]; [17] 39% | [4]; at 11.0 µM 16% | [4]; [18] 29% | [5]; [17] 5% | [6]; at 1.2 µM -15% | [6]; at 3.7 µM -18% | [6]; at 11.0 µM -13% | [7]; [17] 61% | [8]; at 1.2 µM -6% | [8]; at 3.7 µM 1% | [8]; [17] 21% | [8]; at 11.0 µM -13% | [9]; at 1.2 µM -26% | [9]; at 3.7 µM -20% | [9]; at 11.0 µM -12% | [10]; at 1.2 µM -12% | [10]; at 3.7 µM -12% | [10]; at 11.0 µM 6% | [11]; at 1.2 µM -12% | [11]; at 3.7 µM -15% | [11]; at 11.0 µM -5% | [12]; [17] 26% | [12]; [18] 43%

Nc1ccc(N=Nc2ccc(-c3ccc(O)cc3)cc2)c2ccc(S(=O)(=O)O)cc12
inactive: [13]; at 1.2 µM 0% | [13]; at 3.7 µM 1% | [13]; at 11.0 µM 6% | [13]; at 33.0 µM 10% | [13]; at 100.0 µM 15% | [14]; at 1.2 µM 7% | [14]; at 3.7 µM 25% | [14]; at 11.0 µM 67% | [2]; at 1.2 µM 1% | [2]; at 3.7 µM 0% | [2]; at 11.0 µM 3% | [2]; at 33.0 µM 6% | [2]; at 100.0 µM 12% | [3]; at 1.2 µM 1% | [3]; at 3.7 µM 1% | [3]; [17] 8% | [3]; at 11.0 µM 17% | [3]; at 33.0 µM 25% | [3]; [18] 57% | [3]; at 100.0 µM 43% | [4]; at 1.2 µM 2% | [4]; at 3.7 µM 3% | [4]; [17] 15% | [4]; at 11.0 µM 8% | [4]; at 33.0 µM 14% | [4]; [18] 10% | [4]; at 50.0 µM 34.9% | [4]; at 100.0 µM 23% | [15]; at 1.2 µM -1% | [15]; at 3.7 µM -1% | [15]; at 11.0 µM 4% | [15]; at 33.0 µM 11% | [15]; at 100.0 µM 30% | [5]; [17] 1% | [5]; [18] 15% | [5]; at 50.0 µM 19.1% | [6]; at 1.2 µM 1% | [6]; at 3.7 µM 2% | [6]; at 11.0 µM 0% | [6]; at 33.0 µM -1% | [6]; at 100.0 µM -3% | [7]; [17] 45% | [7]; [18] 13% | [7]; at 50.0 µM 47.1% | [8]; at 1.2 µM -1% | [8]; at 3.7 µM -4% | [8]; [17] 9% | [8]; at 11.0 µM -2% | [8]; at 33.0 µM 15% | [8]; [18] 12% | [8]; at 50.0 µM 38.4% | [8]; at 100.0 µM -9% | [10]; at 1.2 µM 3% | [10]; at 3.7 µM 3% | [10]; at 11.0 µM 6% | [10]; at 33.0 µM -19% | [10]; at 100.0 µM 18% | [11]; at 1.2 µM 2% | [11]; at 3.7 µM 8% | [11]; at 11.0 µM 20% | [11]; at 33.0 µM 37% | [11]; at 100.0 µM 40% | [12]; [17] 5% | [12]; [18] 43% | [12]; at 50.0 µM 55.1% | [16]; at 1.2 µM -4% | [16]; at 3.7 µM 11% | [16]; at 11.0 µM 48% | [16]; at 33.0 µM 69%
active: [14]; at 33.0 µM 79% | [14]; at 100.0 µM 78% | [3]; at 50.0 µM 82.9% | [16]; at 100.0 µM 72%

CCC(C)(C)c1ccc(Oc2ccccc2)c(N)c1
inactive: [13]; at 1.2 µM -15% | [13]; at 3.7 µM -12% | [14]; at 1.2 µM 3% | [14]; at 3.7 µM 36% | [14]; at 11.0 µM 66% | [2]; at 1.2 µM -16% | [2]; at 3.7 µM -1% | [3]; at 1.2 µM -33% | [3]; at 3.7 µM -6% | [3]; [17] 42% | [3]; [18] 51% | [4]; at 1.2 µM -40% | [4]; at 3.7 µM -24% | [4]; [17] 44% | [4]; [18] 50% | [15]; at 1.2 µM -2% | [15]; at 3.7 µM 13% | [5]; [17] 2% | [6]; at 1.2 µM -22% | [6]; at 3.7 µM -2% | [7]; [17] 62% | [8]; at 1.2 µM -10% | [8]; at 3.7 µM -6% | [8]; [17] 36% | [10]; at 1.2 µM -30% | [10]; at 3.7 µM -18% | [11]; at 1.2 µM -17% | [11]; at 3.7 µM 6% | [12]; [17] 39% | [12]; [18] 45% | [16]; at 1.2 µM -31% | [16]; at 3.7 µM -7%
active: [13]; at 11.0 µM 97% | [13]; at 33.0 µM 99% | [13]; at 100.0 µM 98% | [14]; at 33.0 µM 84% | [14]; at 100.0 µM 90% | [2]; at 11.0 µM 96% | [2]; at 33.0 µM 99% | [2]; at 100.0 µM 99% | [3]; at 11.0 µM 94% | [3]; at 33.0 µM 98% | [3]; at 50.0 µM 90.5% | [3]; at 100.0 µM 99% | [4]; at 11.0 µM 96% | [4]; at 33.0 µM 99% | [4]; at 50.0 µM 93.2% | [4]; at 100.0 µM 99% | [15]; at 11.0 µM 97% | [15]; at 33.0 µM 99% | [15]; at 100.0 µM 99% | [5]; [18] 97% | [5]; at 50.0 µM 93.5% | [6]; at 11.0 µM 96% | [6]; at 33.0 µM 99% | [6]; at 100.0 µM 97% | [7]; [18] 99% | [7]; at 50.0 µM 92.3% | [8]; at 11.0 µM 95% | [8]; at 33.0 µM 99% | [8]; [18] 99% | [8]; at 50.0 µM 92.3% | [8]; at 100.0 µM 98% | [10]; at 11.0 µM 95% | [10]; at 33.0 µM 98% | [10]; at 100.0 µM 98% | [11]; at 11.0 µM 94% | [11]; at 33.0 µM 99% | [11]; at 100.0 µM 98% | [12]; at 50.0 µM 91.2% | [16]; at 11.0 µM 94% | [16]; at 33.0 µM 99% | [16]; at 100.0 µM 97%
